According to PubChem BioAssay (Tox21):
Records with an inconclusive call do not appear. Calls of active or inactive are those of the source. Unless noted, calls follow the shape of the dose curve; as a rule, active = well fitted curve in the direction sought with a large enough effect in the repeat runs; inconclusive = weak or mixed curves; inactive = no such curve, though single readings can be large; an effect the other way counts as inactive or inconclusive.

Assays:
[1] = qHTS assay to identify small molecule antagonists of the TGF-beta/Smad signaling pathway - cell viability counter screen (AID 1346824); also: nearly all actives have a fitted effect of over 50% in size
Method in brief: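 Cytotoxicity counter-screen run in the same wells as the beta-lactamase Smad reporter read: CellTiter-Glo luminescence after 30 min at room temperature. HEK 293T SBE-bla cells had 5 hr compound exposure at 37 C with TGF-beta1 (0.25 ng/mL stock).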

[2] = qHTS assay to identify small molecule agonists of the TGF-beta/Smad signaling pathway - cell viability counter screen (AID 1346829); also: top concentration of the series differs between compounds; nearly all actives have a fitted effect of over 45% in size
Method in brief: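 After overnight seating at 37 C and 5% CO2, reporter cells got compounds for 5 hr and FRET substrate for 2 hr; cell viability then came from CellTiter-Glo luminescence.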

[3] = qHTS assay to identify small molecule agonists of the TGF-beta/Smad signaling pathway (AID 1346859; active = well fitted activation curve with a large enough effect in the signal ratio in the repeat runs, not every such curve was filed as active; the % refers to the signal ratio; also: series mostly up to about 77 µM)
Method in brief: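 Each well held 4,000 SBE-bla HEK 293T cells incubated overnight before compound addition; 5 hr later the cleavable FRET substrate went on for 2 hr at room temperature, and fluorescence was read at two emissions.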

[4] = Human pregnane X receptor (PXR) small molecule agonists, qHTS cell viability counter screen (AID 1346977); also: nearly all actives have a fitted effect of over 50% in size
Method in brief: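 Tox21 qHTS format; PXR-Luc HepG2, 2,000/well, charcoal-stripped FBS 5%. Cpd exposure 24hr. Read: CellTiter-Fluor fluorescence, multiplexed with luciferase.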

[5] = Caspase-3/7 induction in HepG2 cells by small molecules, qHTS assay (AID 1346978); also: nearly all actives have a fitted effect of over 15% in size
Method in brief: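 Caspase-3/7 induction was measured by Caspase-Glo 3/7 luminescence (30 min, room temperature) after a 17 hr compound exposure of wild-type HepG2 cells seeded at 2,000 per well and pre-incubated 5 hr.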

[6] = Caspase-3/7 induction in CHO-K1 cells by small molecules, qHTS cell viability counter screen (AID 1346979); also: nearly all actives have a fitted effect of over 35% in size
Method in brief: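 CellTiter-Fluor viability check, qHTS format: wild-type CHO-K1, 16hr compound treatment, 1hr reagent incubation, fluorescence read.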

[7] = Caspase-3/7 induction in HepG2 cells by small molecules, qHTS cell viability counter screen (AID 1346981); also: series mostly up to about 92 µM; nearly all actives have a fitted effect of over 30% in size
Method in brief: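 Cell viability is measured as a cytotoxicity counter screen alongside the Caspase-Glo 3/7 readout in identical wells. Wild-type HepG2 cells are treated with test compounds for 16 hr at 37 C before CellTiter-Fluor addition and a 1-hr incubation.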

[8] = molecular target: Nuclear receptor subfamily 1 group I member 2 (Homo sapiens) (UniProt O75469); test: Human pregnane X receptor (PXR) small molecule agonists, qHTS assay (AID 1346982); also: nearly all actives have a fitted effect of over 35% in size; also: potency is read from the fitted curve at half-maximal effect
Method in brief: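 Cells: HepG2 stably carrying PXR-Luc. Medium held 5% charcoal-stripped FBS. Compounds in DMSO added after 5 hr plating, incubated 24 hr, then luminescence quantified with ONE-Glo.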

[9] = molecular target: Cytochrome P450 2D6 (Homo sapiens) (UniProt P10635); test: Cytochrome P450 Family 2 Subfamily D Member 6 (CYP2D6) small molecule antagonists: luciferase reporter qHTS assay (AID 1671196); also: nearly all actives have a fitted effect of over 50% in size; also: potency is read from the fitted curve at half-maximal effect; as to activity change, negative = inhibition: series mostly up to about 120 µM
Method in brief: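 Enzyme and proluciferin substrate were first combined with test chemical for 10 min at room temperature. Adding NADPH regeneration solution started a 1 h reaction, stopped with luciferin detection reagent and read by luminescence 20 min later.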

[10] = molecular target: Cytochrome P450 2C19 (Homo sapiens) (UniProt P33261); test: Cytochrome P450 Family 2 Subfamily C Member 19 (CYP2C19) small molecule antagonists: luciferase reporter qHTS assay (AID 1671197); also: nearly all actives have a fitted effect of over 65% in size; also: potency is read from the fitted curve at half-maximal effect; as to activity change, negative = inhibition: series mostly up to about 120 µM
Method in brief: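 Inhibition of CYP2C19 was scored from loss of luminescence in a P450-Glo proluciferin substrate assay, NADPH-started and run 1 h at 37C, with ketoconazole as positive control.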

[11] = molecular target: Cytochrome P450 1A2 (Homo sapiens) (UniProt P05177); test: Cytochrome P450 Family 1 Subfamily A Member 2 (CYP1A2) small molecule antagonists: luciferase reporter qHTS assay (AID 1671199); also: nearly all actives have a fitted effect of over 50% in size; also: potency is read from the fitted curve at half-maximal effect; as to activity change, negative = inhibition: series mostly up to about 120 µM
Method in brief: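 Compounds were incubated with CYP1A2 and a luminogenic proluciferin substrate for 10 min at room temperature before the reaction was started with NADPH regeneration solution. After 1 h, detection reagent was added and light output, proportional to CYP activity, was recorded.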

[12] = molecular target: Voltage-gated inwardly rectifying potassium channel KCNH2 (Homo sapiens) (UniProt Q12809); test: Human Ether-a-go-go-Related Gene (hERG) channel small molecule antagonists: fluorescence cell-based qHTS assay (AID 1671200)
Method in brief: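 Kinetic two-minute fluorescence traces, sampled at 1 s, were collected following thallium stimulus of U2OS cells (1000 per well) that had been cultured overnight at 37 C and loaded with FluxOR II.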

[13] = molecular target: Cytochrome P450 3A4 (Homo sapiens) (UniProt P08684); test: Cytochrome P450 Family 3 Subfamily A Member 4 (CYP3A4) small molecule antagonists: luciferase reporter qHTS assay (AID 1671201); also: nearly all actives have a fitted effect of over 50% in size; also: potency is read from the fitted curve at half-maximal effect; as to activity change, negative = inhibition: series mostly up to about 120 µM
Method in brief: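 Proluciferin-to-luciferin conversion by CYP3A4, NADPH-regenerated, 1 h RT; luminescence read as RLU. Ketoconazole as control.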

[14] = Caspase-3/7 induction in CHO-K1 cells by small molecules, qHTS assay (AID 1346980); also: nearly all actives have a fitted effect of over 15% in size
Method in brief: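 Luminescent Caspase-Glo 3/7 read (30min, room temperature) quantified apoptosis induction. Cells were wild-type CHO-K1, treated with compound for 17hr at 37 C and 5% CO2.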

[15] = molecular target: Cytochrome P450 2C9 (Homo sapiens) (UniProt P11712); test: Cytochrome P450 Family 2 Subfamily C Member 9 (CYP2C9) small molecule antagonists: luciferase reporter qHTS assay (AID 1671198); also: nearly all actives have a fitted effect of over 50% in size; also: potency is read from the fitted curve at half-maximal effect; as to activity change, negative = inhibition: series mostly up to about 120 µM
Method in brief: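 Enzyme-substrate mix preincubated with compound 10 min at room temperature; reaction started with NADPH regeneration solution, 1 h 37C. Luminescent luciferin product read after 20 min detection reagent.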

[16] = molecular target: Nuclear receptor subfamily 1 group I member 2 (Rattus norvegicus) (UniProt Q9R1A7); test: Rat pregnane X receptor (rPXR) activation by small molecules, qHTS assay (AID 1346983); conditions: rPXR luciferase reporter cells, One-Glo luminescence, 24 h; stronger effect = higher value; also: nearly all actives have a fitted effect of over 20% in size
Method in brief: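 Luminescent readout (One-Glo luciferase, 30 min room temperature) followed 24 hr compound treatment at 37 C of rPXR cells plated 2,000 per well and preincubated 5hr; qHTS format with compounds delivered in DMSO.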

[17] = molecular target: Nuclear receptor subfamily 1 group I member 2 (Homo sapiens) (UniProt O75469); test: CYP3A4 induction through human pregnane X receptor (PXR) by small molecules, qHTS assay (AID 1346984); also: nearly all actives have a fitted effect of over 40% in size
Method in brief: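 Quantitative HTS in DPX-2 cells, i.e. HepG2 transfected with PXR response element and CYP3A4-promoter luciferase. Compounds in DMSO incubated 24hr at 37C; then P450-Glo CYP3A4 substrate, 3uM final, 3hr; One-Glo luminescence.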

[18] = molecular target: Thyrotropin-releasing hormone receptor (Homo sapiens) (UniProt P34981); test: qHTS assay to identify small molecule antagonists of the thyrotropin-releasing hormone receptor (TRHR) signaling pathway (AID 1346877; active = well fitted inhibition curve with a large enough effect in the repeat runs, not every such curve was filed as active; also: series mostly up to about 51 µM)
Method in brief: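 Antagonism is measured as suppression of the calcium response to 1 nM TRH in TRHR-HEK293 cells that have been dye-loaded for 2 h at 37 °C after overnight plating. Each compound is tested at 15 concentrations in triplicate.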

[19] = molecular target: Thyrotropin-releasing hormone receptor (Homo sapiens) (UniProt P34981); test: qHTS assay to identify small molecule agonists of the thyrotropin-releasing hormone receptor (TRHR) signaling pathway (AID 1346891; calls by dose curve; also: series mostly up to about 58 µM)
Method in brief: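 Screening of agonists relied on calcium signalling in HEK293 cells expressing human TRHR: dye loading 2 h at 37 °C preceded compound addition and a 3-min fluorescence time course.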
% is scaled to controls: 0 for no effect and ±100 for the full control effect.

Sequence of Nuclear receptor subfamily 1 group I member 2 (Homo sapiens) (O75469 whole entry, looked up): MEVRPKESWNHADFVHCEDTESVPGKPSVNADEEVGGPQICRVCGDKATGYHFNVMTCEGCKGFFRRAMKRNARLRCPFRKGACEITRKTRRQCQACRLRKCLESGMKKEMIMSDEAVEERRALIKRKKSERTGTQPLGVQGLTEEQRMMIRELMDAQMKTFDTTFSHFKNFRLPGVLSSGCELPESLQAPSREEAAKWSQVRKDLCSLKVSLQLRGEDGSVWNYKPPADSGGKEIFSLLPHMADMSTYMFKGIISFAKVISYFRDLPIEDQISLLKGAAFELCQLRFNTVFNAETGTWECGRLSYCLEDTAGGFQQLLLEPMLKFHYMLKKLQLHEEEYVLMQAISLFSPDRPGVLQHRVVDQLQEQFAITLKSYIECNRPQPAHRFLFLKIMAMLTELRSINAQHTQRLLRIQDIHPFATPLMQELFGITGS
Sequence of Thyrotropin-releasing hormone receptor (Homo sapiens) (P34981 whole entry, looked up): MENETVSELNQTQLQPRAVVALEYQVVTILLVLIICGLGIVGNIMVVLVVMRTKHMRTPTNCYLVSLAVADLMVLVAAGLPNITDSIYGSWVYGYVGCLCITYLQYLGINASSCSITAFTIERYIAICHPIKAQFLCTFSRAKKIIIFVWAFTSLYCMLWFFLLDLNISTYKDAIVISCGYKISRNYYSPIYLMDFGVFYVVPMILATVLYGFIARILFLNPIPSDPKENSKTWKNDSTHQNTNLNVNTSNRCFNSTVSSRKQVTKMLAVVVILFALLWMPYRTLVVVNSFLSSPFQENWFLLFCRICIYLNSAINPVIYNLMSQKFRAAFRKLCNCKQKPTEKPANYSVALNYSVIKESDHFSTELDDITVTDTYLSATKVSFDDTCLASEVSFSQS
Sequence of Cytochrome P450 2D6 (Homo sapiens) (P10635 whole entry, looked up): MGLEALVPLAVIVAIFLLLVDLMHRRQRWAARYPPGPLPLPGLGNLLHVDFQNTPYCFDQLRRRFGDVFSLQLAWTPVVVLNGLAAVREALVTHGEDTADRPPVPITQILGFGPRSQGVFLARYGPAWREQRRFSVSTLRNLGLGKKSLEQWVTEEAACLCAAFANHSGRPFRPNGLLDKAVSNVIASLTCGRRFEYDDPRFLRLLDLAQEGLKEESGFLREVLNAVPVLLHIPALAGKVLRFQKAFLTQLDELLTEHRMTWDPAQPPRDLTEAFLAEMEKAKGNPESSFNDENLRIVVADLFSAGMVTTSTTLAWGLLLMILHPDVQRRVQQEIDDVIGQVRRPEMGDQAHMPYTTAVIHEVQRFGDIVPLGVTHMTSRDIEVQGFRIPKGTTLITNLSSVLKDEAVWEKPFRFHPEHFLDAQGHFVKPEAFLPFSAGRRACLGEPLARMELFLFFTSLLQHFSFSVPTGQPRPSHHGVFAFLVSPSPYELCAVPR
Sequence of Cytochrome P450 2C19 (Homo sapiens) (P33261 whole entry, looked up): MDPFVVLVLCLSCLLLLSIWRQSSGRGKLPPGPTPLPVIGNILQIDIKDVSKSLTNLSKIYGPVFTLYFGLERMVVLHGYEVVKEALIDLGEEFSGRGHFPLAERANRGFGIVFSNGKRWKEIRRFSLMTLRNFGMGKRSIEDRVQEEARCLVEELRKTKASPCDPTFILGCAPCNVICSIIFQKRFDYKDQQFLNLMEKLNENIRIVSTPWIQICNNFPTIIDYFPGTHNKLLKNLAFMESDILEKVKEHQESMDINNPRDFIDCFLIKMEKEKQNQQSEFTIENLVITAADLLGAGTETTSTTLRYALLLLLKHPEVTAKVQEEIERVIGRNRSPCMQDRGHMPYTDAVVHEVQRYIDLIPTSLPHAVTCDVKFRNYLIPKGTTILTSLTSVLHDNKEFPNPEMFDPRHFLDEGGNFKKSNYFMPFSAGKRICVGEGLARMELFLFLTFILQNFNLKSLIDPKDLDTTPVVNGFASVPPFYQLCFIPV
Sequence of Cytochrome P450 3A4 (Homo sapiens) (P08684 whole entry, looked up): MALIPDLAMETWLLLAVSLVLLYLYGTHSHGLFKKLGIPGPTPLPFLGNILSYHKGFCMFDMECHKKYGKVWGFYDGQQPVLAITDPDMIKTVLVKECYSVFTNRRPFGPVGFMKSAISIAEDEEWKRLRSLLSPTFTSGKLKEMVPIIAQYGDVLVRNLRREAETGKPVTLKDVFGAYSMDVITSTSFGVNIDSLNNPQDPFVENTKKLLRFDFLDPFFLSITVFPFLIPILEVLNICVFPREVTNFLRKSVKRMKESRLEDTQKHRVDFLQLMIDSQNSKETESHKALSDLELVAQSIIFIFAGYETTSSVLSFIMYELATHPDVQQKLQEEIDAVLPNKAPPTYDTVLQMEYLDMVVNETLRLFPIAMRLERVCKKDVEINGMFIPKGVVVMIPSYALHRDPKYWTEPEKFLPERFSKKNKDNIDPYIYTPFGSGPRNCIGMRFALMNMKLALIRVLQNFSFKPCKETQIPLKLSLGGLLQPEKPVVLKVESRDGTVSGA
Sequence of Cytochrome P450 1A2 (Homo sapiens) (P05177 whole entry, looked up): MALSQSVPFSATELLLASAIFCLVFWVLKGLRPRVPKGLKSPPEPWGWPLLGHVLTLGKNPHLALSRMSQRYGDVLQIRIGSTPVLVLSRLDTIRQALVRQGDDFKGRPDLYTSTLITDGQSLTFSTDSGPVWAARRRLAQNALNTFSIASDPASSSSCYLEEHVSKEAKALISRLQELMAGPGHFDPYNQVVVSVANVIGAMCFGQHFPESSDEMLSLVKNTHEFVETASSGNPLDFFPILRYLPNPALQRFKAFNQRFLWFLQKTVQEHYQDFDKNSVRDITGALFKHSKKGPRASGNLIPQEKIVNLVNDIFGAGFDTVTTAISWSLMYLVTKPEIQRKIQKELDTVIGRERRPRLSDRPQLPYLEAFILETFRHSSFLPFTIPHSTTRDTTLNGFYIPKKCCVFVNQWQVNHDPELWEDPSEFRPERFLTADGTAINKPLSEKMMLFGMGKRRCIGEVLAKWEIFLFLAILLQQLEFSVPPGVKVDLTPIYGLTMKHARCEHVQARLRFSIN
Sequence of Cytochrome P450 2C9 (Homo sapiens) (P11712 whole entry, looked up): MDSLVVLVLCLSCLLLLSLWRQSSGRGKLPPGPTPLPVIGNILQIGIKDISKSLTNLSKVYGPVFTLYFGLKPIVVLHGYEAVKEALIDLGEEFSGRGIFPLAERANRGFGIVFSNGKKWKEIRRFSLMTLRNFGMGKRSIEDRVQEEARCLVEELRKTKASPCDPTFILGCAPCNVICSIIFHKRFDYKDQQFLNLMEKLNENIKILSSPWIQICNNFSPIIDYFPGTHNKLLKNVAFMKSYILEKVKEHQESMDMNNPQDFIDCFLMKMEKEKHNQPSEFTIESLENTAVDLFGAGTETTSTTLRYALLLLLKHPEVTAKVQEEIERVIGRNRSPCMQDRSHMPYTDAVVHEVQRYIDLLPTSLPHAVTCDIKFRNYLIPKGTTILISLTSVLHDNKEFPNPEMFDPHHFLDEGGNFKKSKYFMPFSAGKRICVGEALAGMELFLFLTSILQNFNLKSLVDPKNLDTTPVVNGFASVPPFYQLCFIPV
Sequence of Voltage-gated inwardly rectifying potassium channel KCNH2 (Homo sapiens) (Q12809 whole entry, looked up): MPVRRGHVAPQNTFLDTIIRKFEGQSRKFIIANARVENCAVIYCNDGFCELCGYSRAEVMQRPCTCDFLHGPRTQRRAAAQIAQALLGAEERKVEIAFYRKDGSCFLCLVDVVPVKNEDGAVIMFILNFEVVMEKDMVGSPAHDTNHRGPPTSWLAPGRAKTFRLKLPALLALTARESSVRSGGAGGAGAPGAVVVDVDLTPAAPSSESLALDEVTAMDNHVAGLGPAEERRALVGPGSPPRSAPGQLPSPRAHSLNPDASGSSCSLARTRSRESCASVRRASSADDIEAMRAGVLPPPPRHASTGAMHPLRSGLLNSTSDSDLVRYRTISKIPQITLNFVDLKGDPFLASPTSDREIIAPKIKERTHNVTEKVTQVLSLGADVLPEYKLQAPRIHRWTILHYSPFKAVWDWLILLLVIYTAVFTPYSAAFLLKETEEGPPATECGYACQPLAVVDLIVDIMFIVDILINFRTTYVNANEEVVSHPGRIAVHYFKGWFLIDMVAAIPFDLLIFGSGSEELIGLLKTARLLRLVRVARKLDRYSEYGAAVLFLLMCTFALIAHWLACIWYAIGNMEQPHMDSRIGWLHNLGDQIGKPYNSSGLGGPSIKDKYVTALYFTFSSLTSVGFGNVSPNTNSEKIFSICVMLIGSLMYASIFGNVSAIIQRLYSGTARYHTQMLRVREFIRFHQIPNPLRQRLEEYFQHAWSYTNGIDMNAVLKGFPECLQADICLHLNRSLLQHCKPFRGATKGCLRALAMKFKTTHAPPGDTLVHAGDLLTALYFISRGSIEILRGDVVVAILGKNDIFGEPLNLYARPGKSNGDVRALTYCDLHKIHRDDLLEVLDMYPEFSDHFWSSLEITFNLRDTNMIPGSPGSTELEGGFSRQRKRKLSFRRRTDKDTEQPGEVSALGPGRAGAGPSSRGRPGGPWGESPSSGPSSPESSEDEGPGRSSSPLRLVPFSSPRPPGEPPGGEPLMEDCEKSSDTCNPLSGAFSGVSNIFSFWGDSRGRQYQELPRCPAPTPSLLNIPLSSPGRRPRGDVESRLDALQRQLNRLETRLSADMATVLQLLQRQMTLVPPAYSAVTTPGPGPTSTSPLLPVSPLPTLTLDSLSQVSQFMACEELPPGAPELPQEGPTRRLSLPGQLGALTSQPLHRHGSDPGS
Sequence of Nuclear receptor subfamily 1 group I member 2 (Rattus norvegicus) (Q9R1A7 whole entry, looked up): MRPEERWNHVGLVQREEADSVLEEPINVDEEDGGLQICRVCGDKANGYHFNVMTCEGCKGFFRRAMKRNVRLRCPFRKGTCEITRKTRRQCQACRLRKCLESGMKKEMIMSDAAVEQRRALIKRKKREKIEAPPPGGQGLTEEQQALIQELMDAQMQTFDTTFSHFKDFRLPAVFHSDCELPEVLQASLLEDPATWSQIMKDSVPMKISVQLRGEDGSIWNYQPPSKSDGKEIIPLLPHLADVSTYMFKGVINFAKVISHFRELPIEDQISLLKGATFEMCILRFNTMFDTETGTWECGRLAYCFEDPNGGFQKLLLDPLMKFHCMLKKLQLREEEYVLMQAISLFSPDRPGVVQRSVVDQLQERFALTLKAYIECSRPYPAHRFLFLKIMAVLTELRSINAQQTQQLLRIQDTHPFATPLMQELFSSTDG

COC(=O)CCCCC(=O)O
inactive: outcome [1] | outcome [2] | outcome [3] | outcome [4] | outcome [5] | Potency [6] | outcome [7] | Potency [8] | Potency [9] | Potency [10] | Potency [11] | Potency [12] | Potency [13]

C=C(C)[C@@H]1CC=C(C)CC1
inactive: outcome [1] | outcome [2] | outcome [3] | outcome [4] | outcome [5] | Potency [6] | outcome [14] | outcome [7] | Potency [8] | Potency [9] | Potency [10] | Potency [12] | Potency [13]

[O]=[Mo](=[O])=[O]
inactive: viability change, negative = cytotoxic [1] 0.506% [at 15.8 µM] | activity change, negative = cytotoxicity [2] 7.35% [at 15.8 µM] | activation [3] 0.212% [at 15.8 µM] | activity change, negative = cytotoxicity [4] 1.91% [at 19 µM] | caspase activation [5] 1.23% [at 19 µM] | activity change, negative = cytotoxicity [6] 3.86% [at 19 µM] | caspase-3/7 activation [14] 0.334% [at 19 µM] | activity change, negative = cytotoxicity [7] -3.34% [at 19 µM] | activation [8] 1.34% [at 19 µM] | activity change, negative = inhibition [9] -4.35% [at 23.6 µM] | activity change, negative = inhibition [10] -2.98% [at 23.6 µM] | activity change, negative = inhibition [11] 2.53% [at 23.6 µM] | activity change, negative = inhibition [12] -1.28% [at 15.8 µM] | activity change, negative = inhibition [13] -5.3% [at 23.6 µM]

CCc1occc(=O)c1O
inactive: outcome [1] | outcome [2] | outcome [3] | outcome [4] | outcome [5] | Potency [6] | outcome [14] | outcome [7] | Potency [8] | Potency [9] | Potency [10] | Potency [15] | Potency [11] | Potency [13]

CC(C)(CO)C(O)C(=O)NCCCO (stereo not given)
inactive: outcome [1] | outcome [2] | outcome [3] | outcome [4] | outcome [5] | Potency [6] | outcome [14] | outcome [7] | Potency [8] | Potency [9] | Potency [10] | Potency [15] | Potency [12] | Potency [13]

C=C(C)c1cccc(C(C)(C)N=C=O)c1
inactive: outcome [1] | outcome [2] | outcome [3] | outcome [4] | Potency [6] | outcome [14] | outcome [7] | Potency [12]
active: Potency [8] 4.33 µM | Potency [10] 17.8 µM | Potency [13] 2.83 µM

O=C1CCC(=O)N1Cl
inactive: outcome [1] | outcome [2] | outcome [3] | outcome [4] | outcome [5] | Potency [6] | outcome [7] | Potency [8] | Potency [9] | Potency [15] | Potency [13]

Nc1nc(-c2ccccc2)c(Br)c(=O)[nH]1
inactive: outcome [1] | outcome [2] | outcome [3] | outcome [4] | outcome [5] | Potency [6] | outcome [14] | outcome [7] | Potency [8] | max activation [16] -0.177% | Potency [17] | Potency [10] | Potency [15] | Potency [12] | Potency [13]

COc1c2occc2c(OC)c2c(=O)cc(C)oc12
inactive: outcome [1] | outcome [2] | outcome [3] | outcome [4] | outcome [5] | Potency [6] | outcome [7] | max activation [16] -1.72% | Potency [12]
active: Potency [9] 12.3 µM | Potency [10] 3.47 µM | Potency [15] 12.3 µM | Potency [11] 0.144 µM

C=CCCCC
inactive: outcome [1] | outcome [2] | outcome [3] | outcome [4] | outcome [5] | Potency [6] | outcome [7] | Potency [8] | Potency [10] | Potency [15] | Potency [11] | Potency [12] | Potency [13]

CO/N=C(/C(=O)N[C@@H]1C(=O)N2C(C(=O)[O-])=C(C[n+]3ccn4ncccc43)CS[C@H]12)c1nsc(N)n1
active: Potency [11] 27.5 µM
inactive: outcome [1] | outcome [2] | outcome [3] | outcome [4] | outcome [5] | Potency [6] | outcome [14] | outcome [7] | Potency [8] | Potency [9] | Potency [10] | Potency [15] | Potency [12] | Potency [13]

COc1cc(/C=C/C(N)=O)cc(OC)c1OC
inactive: outcome [1] | outcome [2] | outcome [18] | outcome [19] | outcome [4] | outcome [5] | Potency [6] | outcome [14] | outcome [7] | Potency [8] | Potency [9] | Potency [10] | Potency [13]
active: Potency [11] 21.9 µM

O=C1CCCCO1
inactive: outcome [1] | outcome [2] | outcome [19] | outcome [4] | Potency [6] | outcome [14] | outcome [7] | Potency [8] | Potency [9] | Potency [10] | Potency [13]

CC1(C)[C@H]2CC[C@](C)(C2)[C@H]1O
inactive: outcome [1] | outcome [2] | outcome [18] | outcome [19] | outcome [4] | Potency [6] | outcome [14] | outcome [7] | Potency [8] | Potency [9] | Potency [10] | Potency [15] | Potency [11] | Potency [13]

CCCc1ccc(O)cc1
inactive: outcome [1] | outcome [2] | outcome [18] | outcome [19] | outcome [4] | outcome [5] | Potency [6] | outcome [7] | Potency [8] | Potency [12] | Potency [13]
active: Potency [11] 44.8 µM

CC1(C)O[C@H]2CC(=O)OC[C@]23[C@H]2CC[C@@]4(C)[C@H](c5ccoc5)OC(=O)[C@H]5O[C@]54[C@]2(C)C(=O)C[C@@H]13
inactive: outcome [1] | outcome [2] | outcome [19] | outcome [4] | outcome [5] | Potency [6] | outcome [14] | outcome [7] | Potency [8] | max activation [16] 5.81% | Potency [17] | Potency [9] | Potency [15] | Potency [11] | Potency [12]

O=C(CN1CCNCC1)NC1CCCCC1
inactive: outcome [1] | outcome [3] | outcome [18] | outcome [19] | outcome [4] | outcome [5] | Potency [6] | outcome [14] | outcome [7] | Potency [8] | max activation [16] -3.24% | Potency [17] | Potency [9] | Potency [10] | Potency [15] | Potency [11] | Potency [12] | Potency [13]
